Assay results published in PubChem BioAssay (NCI).
Compounds without any hit were thinned out: in the full panel of roughly 83,000, 20% have a hit.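 Cells were grown in 96-well plates and exposed to the test compound at a single concentration for 48 hours; results are reported as percent growth, with values below 10 considered active.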 Values without a mark were called inactive. The source made the active and inactive calls.

Key:
Experiment in all cases: NCI-60 one-dose screen, 48 h (100 = growth as untreated, 0 = no growth, -100 = all killed)
Settings in all cases: 10 µM unless noted
SR leukemia = system: SR leukemia
RPMI-8226 leukemia = system: RPMI-8226 leukemia
OVCAR-5 ovarian = system: OVCAR-5 ovarian
OVCAR-4 ovarian = system: OVCAR-4 ovarian
SK-OV-3 ovarian = system: SK-OV-3 ovarian
IGROV1 ovarian = system: IGROV1 ovarian
OVCAR-3 ovarian = system: OVCAR-3 ovarian
HS 578T breast = system: HS 578T breast
NCI/ADR-RES ovarian = system: NCI/ADR-RES ovarian
T-47D breast = system: T-47D breast
BT-549 breast = system: BT-549 breast
MDA-MB-435 melanoma = system: MDA-MB-435 melanoma
SW-620 colon = system: SW-620 colon
MCF7 breast = system: MCF7 breast
HCT-116 colon = system: HCT-116 colon
HCC-2998 colon = system: HCC-2998 colon
KM12 colon = system: KM12 colon
OVCAR-8 ovarian = system: OVCAR-8 ovarian

SMILES	growth (SR leukemia)	growth (RPMI-8226 leukemia)	growth (OVCAR-5 ovarian)	growth (OVCAR-4 ovarian)	growth (SK-OV-3 ovarian)	growth (IGROV1 ovarian)	growth (OVCAR-3 ovarian)	growth (HS 578T breast)	growth (NCI/ADR-RES ovarian)	growth (T-47D breast)	growth (BT-549 breast)	growth (MDA-MB-435 melanoma)	growth (SW-620 colon)	growth (MCF7 breast)	growth (HCT-116 colon)	growth (HCC-2998 colon)	growth (KM12 colon)	growth (OVCAR-8 ovarian)
CC(C)n1nc(-c2ccc3oc(N)nc3c2)c2c(N)ncnc21	9.35% (active)	-6.46% (active)	-9.99% (active)	-32.2% (active)	-32.6% (active)	-27.3% (active)	-6.08% (active)	-35.8% (active)	-20.6% (active)	-36% (active)	-23.9% (active)	-13.5% (active)	6.36% (active)	-4.22% (active)	7.89% (active)	9.05% (active)	-0.425% (active)	
C#Cc1c(I)n(C2OC(CO[Si](C)(C)C(C)(C)C)C3OC(C)(C)OC32)c(=O)[nH]c1=O (stereo not drawn)	-41.8% (active)	-66.8% (active)	91.9%	88.9%	107%	36.6%	-40.2% (active)	5.41% (active)	89.6%	-69.3% (active)	98.5%	81.2%	-98.3% (active)	42.1%	-49.6% (active)	-75.7% (active)	105%	
CNC1=C([N+](=O)[O-])C(c2ccc(OC)cc2)C(C#N)=C(c2ccc[nH]2)O1 (stereo not drawn)	98.2%	96.2%	109%	92.8%		104%	107%	98.1%	110%	100%		96%	104%	86.4%	99%	100%	114%	
CCCCC/C=C/CCC(=O)N[C@H]1[C@H](Oc2c3cc4cc2Oc2ccc(cc2Cl)[C@@H](O[C@@H]2O[C@H](CO)[C@@H](O)[C@H](O)[C@H]2NC(C)=O)[C@@H]2NC(=O)[C@H](NC(=O)[C@@H]4NC(=O)[C@H]4NC(=O)[C@@H](Cc5ccc(c(Cl)c5)O3)NC(=O)[C@@H](N)c3ccc(O)c(c3)Oc3cc(O)cc4c3)c3ccc(O)c(c3)-c3c(O[C@H]4O[C@H](CO)[C@@H](O)[C@H](O)[C@@H]4O)cc(O)cc3[C@H](C(=O)O)NC2=O)O[C@H](CO)[C@H](O)[C@@H]1O	95.5%	120%	114%	110%			104%	50.1%	96.5%	119%	107%	100%	102%	98.5%	101%	101%	111%	101%
COc1ccc(/C(C)=C(\c2ccc(Cl)cc2)c2ccc(OCCCN(C)C)cc2)cc1	0.701% (active)	25.6%	83.4%	90.4%			89%	71.5%	86.5%	58.1%	82.3%	39%	46.3%	36.9%	37.4%	100%	56.5%	85%
Cc1ccc(C2=Nc3c(N)nc(N)nc3NC(c3cccc(Nc4ccnc5cc(C(F)(F)F)ccc45)c3)C2)cc1 (stereo not drawn)	-8.2% (active)	-19.2% (active)	105%	58.2%	31.4%	36.1%	12.6%	26.3%	30.1%	46.9%	94%	-40.1% (active)	19.1%	6.88% (active)	1.85% (active)	35%	15%	
CCOC(=O)CC1CSC(N/N=C/c2ccc(O)cc2)=N1 (stereo not drawn)	98.5%	104%	100%	108%	88.8%	97.3%	110%	104%	108%	93.2%	100%	103%	98.1%	91%	81.1%	97.4%	100%	
CC(=O)Oc1ccccc1C(=O)N(Cc1ccc2c(Cl)cc(Cl)c(O)c2n1)c1ccccc1	39.7%	36.1%	77.2%	36.2%	64.5%		40.9%	76.5%	8.97% (active)	40.7%	77.3%	54.3%	29.1%	34.7%	30.9%	60.1%	39.6%	
[2H]C([2H])([2H])Oc1ccc(/C=C/C(=O)/C=C(O)/C=C/c2ccc(OC([2H])([2H])[2H])c(OC([2H])([2H])[2H])c2)cc1OC([2H])([2H])[2H]	18.6%	6.79% (active)	71.6%	42.2%	39%	52.9%	37.2%	51.7%	41.5%	21.8%	34.4%	12.3%	27.4%	4.59% (active)	5.1% (active)	76.4%	30.6%	
